Here are results for 11 compounds from PubChem BioAssay.

The test system of assay [1] is Human papillomavirus type 1a protein E7 (residues 44-93). Put plainly: HPV1a E7 fragment binders on microarrays, primary screen, biochemical, small-molecule microarray, residues 44-93, 635 nm fluorescence (AID 1108).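 Also: E7 fragment applied at 1 µg/mL in TBST for 1 h at 4 C; score combines spot fluorescence with its signal to noise ratio.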 The settings on record: small-molecule microarray binding, fluorescence 635 nm; higher = more signal.
Assay [2] is described as follows: modulators of HCV replicon luciferase signal, primary screen, HCV replication inhibitor project, Huh7 cells, luciferase reporter (AID 1109).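 Also: huh7 hepatoma cells harbouring a luciferase neomycin HCV replicon reporter; luciferase luminescence as measure of HCV replicon replication; test concentration not given here.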 The settings on record: 48 h, higher = more signal. For orientation: A replicon is a self-replicating genome or part of one, used to study replication in cells.
The target of assay [3] is Left-right determination factor 2 (Homo sapiens) (UniProt O00292). Put plainly: LEFTY2 binders on small-molecule microarrays, primary screen, biochemical, small-molecule microarray, 635 nm fluorescence scan (AID 1110). Particulars: LEFTY2 binding, higher = more signal.
Assay [4] deals with Calmodulin-1 (Homo sapiens) (UniProt P0DP23). As to the kind of experiment: CALM1 binders on microarrays, EGTA buffer, profiling panel, biochemical, small-molecule microarray, Cy5-labelled CALM1 (AID 1111).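 Also: labelled calmodulin applied in Tris saline Tween buffer holding calcium plus EGTA and DTT.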 The settings on record: Cy5-CALM1 binding fluorescence, higher = more signal.
For assay [5] the target is unchanged. Put plainly: calcium-bound CALM1 binders on microarrays, profiling panel, artefact control for SMM control-protein annotation, biochemical, small-molecule microarray, Cy5-labelled CALM1, plus calcium (AID 1112).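 Also: score merges spot fluorescence with signal to noise from triplicate slides.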 Particulars: Cy5-CALM1 binding fluorescence, higher = more signal.
Assay [6] can be described thus: small-molecule microarray binders of probe aWnt5a, primary screen, biochemical, biotinylated probe, 635/667 nm fluorescence (AID 1113).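 Also: score merges 667 nm fluorescence intensity with signal-to-noise per printed feature.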 The settings on record: higher = more signal.
The nature of assay [7]: small-molecule microarray binders of probe aShh, primary screen, biochemical, biotinylated probe, 635/667 nm fluorescence (AID 1114).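 Also: probe is biotin-labelled aShh protein from a stem cell growth factor screen; measures binding of labelled protein to compounds printed on the slide; score merges feature fluorescence at 667 nm with signal-to-noise.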 Particulars: higher = more signal.
Assay [8] is described as follows: small-molecule microarray binders of probe aNog, primary screen, biochemical, biotinylated probe, 635/667 nm fluorescence (AID 1115).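 Also: probe is biotinylated aNog protein used at 0.15 µg/mL for 1 h at 4 C; z-score combines 667 nm fluorescence of each spot with its signal to noise.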 Particulars: higher = more signal.
For assay [9], the target named is Torsin-1A-interacting protein 1 (Homo sapiens) (UniProt Q5JTV8). As to the kind of experiment: LAP1 binders from COS7 cell lysate, primary screen, small-molecule microarray, 635/667 nm fluorescence (AID 1116). The settings on record: COS7-hLAP1 lysate binding, 635 nm fluorescence, higher = more signal.
The target in assay [10] is Alpha-bungarotoxin (Bungarus multicinctus) (UniProt P60615). Put plainly: alpha-bungarotoxin binders on microarray, profiling panel, artefact control for SMM control protein annotation, biochemical, small-molecule microarray, Alexa647 label, 635/667 nm fluorescence (AID 1117). The settings on record: alpha-BTX-A647 binding fluorescence, higher = more signal.

The structures appear in SMILES notation.

Chain of Alpha-bungarotoxin (Bungarus multicinctus) (P60615 whole entry, looked up): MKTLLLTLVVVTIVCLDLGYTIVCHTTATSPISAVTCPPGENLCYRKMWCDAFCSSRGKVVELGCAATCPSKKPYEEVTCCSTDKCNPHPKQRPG
Chain of Torsin-1A-interacting protein 1 (Homo sapiens) (Q5JTV8 whole entry, looked up): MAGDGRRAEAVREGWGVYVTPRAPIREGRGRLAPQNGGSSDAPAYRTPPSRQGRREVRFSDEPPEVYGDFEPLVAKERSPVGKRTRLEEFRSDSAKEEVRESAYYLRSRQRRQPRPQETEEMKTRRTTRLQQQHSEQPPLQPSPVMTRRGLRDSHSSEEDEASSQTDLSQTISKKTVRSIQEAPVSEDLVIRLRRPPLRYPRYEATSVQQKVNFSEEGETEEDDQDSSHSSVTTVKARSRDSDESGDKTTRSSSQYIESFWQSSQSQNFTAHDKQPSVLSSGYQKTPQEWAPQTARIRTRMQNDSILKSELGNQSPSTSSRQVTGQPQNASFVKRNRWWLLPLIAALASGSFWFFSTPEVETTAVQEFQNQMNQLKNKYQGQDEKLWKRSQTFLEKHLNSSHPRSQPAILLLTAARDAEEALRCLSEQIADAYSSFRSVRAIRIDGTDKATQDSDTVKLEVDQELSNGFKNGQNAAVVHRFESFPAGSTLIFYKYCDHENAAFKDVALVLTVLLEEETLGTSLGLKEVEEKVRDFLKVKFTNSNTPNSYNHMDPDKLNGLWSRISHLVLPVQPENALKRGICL
Chain of Left-right determination factor 2 (Homo sapiens) (O00292 whole entry, looked up): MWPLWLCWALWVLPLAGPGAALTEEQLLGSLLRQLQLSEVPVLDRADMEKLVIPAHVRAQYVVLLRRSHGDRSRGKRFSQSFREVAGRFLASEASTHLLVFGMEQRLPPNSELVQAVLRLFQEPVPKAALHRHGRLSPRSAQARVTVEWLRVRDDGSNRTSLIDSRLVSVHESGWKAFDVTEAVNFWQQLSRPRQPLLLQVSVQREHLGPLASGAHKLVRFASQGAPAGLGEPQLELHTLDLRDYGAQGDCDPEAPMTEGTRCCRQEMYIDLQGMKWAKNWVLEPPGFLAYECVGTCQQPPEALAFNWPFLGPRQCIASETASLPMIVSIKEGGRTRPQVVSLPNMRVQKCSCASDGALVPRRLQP

With `COC(=O)C[C@H]1O[C@@]2(C[C@@H]1[Si](C)(C)C)C(=O)N(C)c1ccccc12`, the composite z-score in assay [1] was 1.06; in [3], 0.392; in [4] it was -0.197; in assay [5], -0.273; in [6] it was -0.0643; in assay [7], -0.362. Besides, the results for the composite z-score in [8], in [9] and in [10] were 0.273, -0.116 and 0.586, respectively. The z-score in assay [2] is -0.83.
For the compound `CN1C(=O)C2C=CC(C(O)c3ccc(-c4ccccc4)s3)N(NC(=O)OC(C)(C)C)C2C1=O` (stereo not given), the composite z-score is 0.399 in assay [1]; 0.285 in assay [3]; 2.28 in [4]; 0.902 in [5]; 0.055 in assay [6]; -0.279 in [7]. Besides, the figures for the composite z-score in assay [8], in assay [9] and in assay [10] were 1.38, 1.52 and 1.62, respectively. Besides, in [2], the z-score is -0.204.
As for `Cc1ccc(F)cc1S(=O)(=O)N[C@H]1CCN(Cc2ccc(OC(C)C)cc2)C1`, the composite z-score in assay [1] was 1.34; in assay [3], 0.379; in assay [4], -0.781; in assay [5] it was -1.43; in [6] it was -0.187; in assay [7], -0.0959. For the same compound, the figures for the composite z-score in assay [8], in assay [9] and in assay [10] were -0.131, 0.228 and -0.494, respectively. Also, the z-score in [2] was -3.4.
For the compound `[N-]=[N+]=Nc1ccccc1[C@H]1OC(c2ccc(OCCCO)cc2)=N[C@@]1(Cc1ccccc1)C(=O)NCC(O)CO` (stereo not given in full), the composite z-score in assay [1] was 1.38; in assay [3], -1.04; in [4], 1.04; in assay [5], 1; in assay [6], 0.119; in assay [7] it was 0.257. Also, the composite z-score was found to be 0.0005 in assay [8], 1.5 in assay [9] and 1.57 in assay [10]. Also, the z-score in [2] was -1.29.
On to `O=C1C2C=CC(C(O)C3CCCCC3)N(n3cnnc3)C2C(=O)N1Cc1ccccc1` (stereo not given), for which the composite z-score was 1.45 in [1]; -0.0665 in assay [3]; 0.879 in assay [4]; -0.195 in [5]; 0.0914 in assay [6]; -0.0064 in assay [7]. In addition, the composite z-score in assay [8] amounted to 1.07; in [9], 0.598; in [10], 0.496. This compound also yielded a z-score in [2] of -0.911.
`COC(=O)[C@@]1(Cc2ccccc2)[C@H]2c3cc(C(=O)N(C)C)n(Cc4ccc(S(C)(=O)=O)cc4)c3C[C@H]2CN1C(=O)c1ccccc1`: the composite z-score is -1.1 in [1]; -0.115 in assay [3]; 1.69 in [4]; 1.11 in assay [5]; 0.0613 in assay [6]; 0.954 in assay [7]. The composite z-score was found to be 0.35 in assay [8], 1.29 in assay [9] and 0.548 in [10]. In assay [2], this compound showed a z-score of -0.912.
Turning to `NC(=O)NCC#Cc1ccc2c(c1)[C@]1(C(=O)N2)[C@H](c2ccc(OCCO)cc2)N2[C@H](c3ccccc3)[C@H](c3ccccc3)OC(=O)[C@H]2[C@@H]1C(=O)O`, the composite z-score in assay [1] is -0.979; in assay [3], -0.644; in assay [4], 0.024; in assay [5] it was 0.991; in assay [6], -0.122; in assay [7], -0.102. For the same compound, the composite z-score in assay [8] was determined as 0.281; in [9] it was 0.561; in [10] it was 2.44. In assay [2], this compound registered a z-score of -0.591.
On to `CC1=C([C@H](O)CCc2ccccc2)[C@H](CO)n2c(=O)n(-c3ccccc3)c(=O)n2C1`, for which the composite z-score in [1] was -0.679; in [3], 0.209; in assay [4] it was -0.524; in assay [5] it was -0.604; in [6], -0.0685; in [7] it was -0.169. Moreover, the composite z-score in assay [8] is -0.0438; in [9], -0.395; in assay [10] it was -0.105. The compound further came in with a z-score in assay [2] of -0.508.
On to `COc1ccc(C(=O)Nc2ccc3c(c2)[C@@]2(O[C@H](CCO)[C@@H]([Si](C)(C)c4ccc(OC)cc4)[C@@H]2C)C(=O)N3Cc2ccccc2)cc1`, for which the composite z-score was 1.28 in assay [1]; 0.219 in [3]; 0.397 in [4]; 0.238 in assay [5]; -0.0599 in assay [6]; -0.0782 in [7]. The composite z-score was 0.56 in assay [8], 0.518 in assay [9] and 0.399 in assay [10]. For the same compound, the z-score in assay [2] was -5.23.
For `CCCC=C(CCC)[C@@H](NC(=O)OCC(C)C)c1ccc(C(=O)OC)cc1`, the composite z-score in assay [1] is 0.903; in assay [3], 0.66; in assay [4], 0.059; in [5], -0.307; in assay [6], -0.217; in [7], -0.138. The composite z-score in [8] is -0.0496; in assay [9] it was 0.0246; in assay [10] it was -0.376. Besides, in assay [2], the z-score is -1.02.
For the compound `O=C1C2C=CC(C(O)c3ccc([N+](=O)[O-])cc3)N(Nc3ccccc3F)C2C(=O)N1c1ccccc1` (stereo not given), the composite z-score in assay [1] is 0.395; in assay [3] it was -0.303; in [4], 0.865; in assay [5], 0.378; in assay [6], 0.0919; in [7] it was 0.0442. Further, the composite z-score worked out at 1.01 in [8], 1.55 in assay [9] and 1.06 in assay [10]. This compound showed a z-score in assay [2] of -0.288.
